Whole data set: some 18,000 sequences, median “log2 normalized intensity” near 0.36, cut for the highest 2% near 7.3. What follows is part of a selection rich in the highest values, with near analogues and random picks from the rest.

The test has as its target T1, HNF4alpha8 (COS-7 nuclear extract) (Homo sapiens, UniProt P41235-5 1-452).
T1 sequence: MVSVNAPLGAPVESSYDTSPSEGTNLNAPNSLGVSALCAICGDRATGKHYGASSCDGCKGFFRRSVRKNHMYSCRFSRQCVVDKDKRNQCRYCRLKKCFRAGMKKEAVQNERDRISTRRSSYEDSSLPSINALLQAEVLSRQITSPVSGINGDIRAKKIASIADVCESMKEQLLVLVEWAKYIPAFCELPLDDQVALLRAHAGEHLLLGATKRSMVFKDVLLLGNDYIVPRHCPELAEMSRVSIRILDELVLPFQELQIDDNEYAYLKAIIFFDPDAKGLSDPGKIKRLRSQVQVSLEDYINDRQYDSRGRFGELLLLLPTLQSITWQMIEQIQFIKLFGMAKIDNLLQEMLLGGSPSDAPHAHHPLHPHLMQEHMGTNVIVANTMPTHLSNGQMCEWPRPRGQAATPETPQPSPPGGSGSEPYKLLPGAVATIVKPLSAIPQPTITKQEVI
Description: protein-binding microarray; COS-7 nuclear extract on double-stranded Agilent 4x180k PBM; binding buffer, salt, pH and temperature not given in the material; high values mean tight binding. Conditions: chain copies: 2; label: 3' end of strand 1 on the slide; dsDNA, one strand shown. The method, boiled down:
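Nuclear extracts from COS-7 cells expressing a transiently transfected human HNF4α isoform were put on a custom Agilent SurePrint G3 4x180k array carrying ~44,000 double-stranded ~60-nt test sequences in quadruplicate. Imaging used an Agilent G2565CA scanner at 2-µm resolution. Binding signal is the background-corrected, normalized gProcessedSignal from Agilent software.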
For “AAGATAATGGGTCCGAAGGTCAGCTGACCAGCCTAGGGAGATTAGAGTATCGGTCGA”, the binding signal was 5.57 log2 normalized intensity.
For the sequence “CCTAAAATTGACCTTTGATCACTCATGGGCGCCTAGGGAGATTAGAGTATCGGTCGA”, the binding signal was determined as 8.68 log2 normalized intensity.
On to “CCCGGACCAGGCCGGGTCACGTGGGTCCAGGCCTAGGGAGATTAGAGTATCGGTCGA”, for which the binding signal is 3.63 log2 normalized intensity.
The same measure for “CTGACCTTTGCCCCCAGCCTCTCACAGTAGGCCTAGGGAGATTAGAGTATCGGTCGA”: 7.53 log2 normalized intensity; for “TCAGAGGAATGTCTGACCAACCTGTCCAAAGCCTAGGGAGATTAGAGTATCGGTCGA”: -0.555 log2 normalized intensity.
With “CTGGACTTTCCTTTGTTGGGAGACTTTTTAGCCTAGGGAGATTAGAGTATCGGTCGA”, the binding signal was found to be 1.45 log2 normalized intensity.
As to “AATGCCCAGGATTCCTTTTTCACTGCTCACGCCTAGGGAGATTAGAGTATCGGTCGA”, the binding signal stood at -0.85 log2 normalized intensity.
The same measure for “GAACAGCAAGACTTTGGCCCTGCAGACTTTGCCTAGGGAGATTAGAGTATCGGTCGA”: 3.02 log2 normalized intensity.
The same measure for “AGCTGCCCTTTGCACATGCCCCTCCCAGGGGCCTAGGGAGATTAGAGTATCGGTCGA”: 2.81 log2 normalized intensity; for “GACCTCTGCCCTTCCACCCACTTTATCTTCGCCTAGGGAGATTAGAGTATCGGTCGA”: 3.59 log2 normalized intensity.
Then “TCATTGCCTCTGGGCTTTGATGGACATTGCGCCTAGGGAGATTAGAGTATCGGTCGA”, with 3.92 log2 normalized intensity.
As to “ACCTTTGACCTGGTACTATGACCTTTCACCGCCTAGGGAGATTAGAGTATCGGTCGA”, the binding signal came to 7.83 log2 normalized intensity.
As for “AAATACCCTCTTTAGGGTAGCCTGGGTTAAGCCTAGGGAGATTAGAGTATCGGTCGA”, the binding signal was 0.844 log2 normalized intensity.
On to “CCATGCTCTTTGGCCTGGCATTTGAGACTAGCCTAGGGAGATTAGAGTATCGGTCGA”, for which the binding signal is 0.329 log2 normalized intensity.
Then “GCTTGTTCTCTCCCCCAACCCCACCTTCATGCCTAGGGAGATTAGAGTATCGGTCGA”, with 4.61 log2 normalized intensity; and “ATCTCCAGATAAGACTTTGGACTTTGGACCGCCTAGGGAGATTAGAGTATCGGTCGA”, with 11.8 log2 normalized intensity.
Consider “CCTCTGTCTCTCAGGCACAGCTCGACCTTTGCCTAGGGAGATTAGAGTATCGGTCGA”, for which the binding signal turned out to be 6.7 log2 normalized intensity.
With “GCACTGATAAGCGTATTTCAACCTTTGATCGCCTAGGGAGATTAGAGTATCGGTCGA”, the binding signal stood at 8.45 log2 normalized intensity.
For “CCCCACCCGCGGTCCGTCCCTCCTGGTCGAGCCTAGGGAGATTAGAGTATCGGTCGA”, the binding signal was found to be 3.57 log2 normalized intensity.
Turning to “CTCCTTGGAAGTCGCCGTGAGGTTATTTGCGCCTAGGGAGATTAGAGTATCGGTCGA”, the binding signal was determined as 0.914 log2 normalized intensity.
In the case of “GGCATTCTGACCTTTGTCTCCAGGCAAACTGCCTAGGGAGATTAGAGTATCGGTCGA”, the binding signal came to 5.6 log2 normalized intensity.
With “GGGGGTTTGCAACCTTTGATAACCTACAACGCCTAGGGAGATTAGAGTATCGGTCGA”, the binding signal was found to be 1.37 log2 normalized intensity.
In the case of “AAAACCATTGCAAATTGGATGTTGAACCTCGCCTAGGGAGATTAGAGTATCGGTCGA”, the binding signal came out at 4.51 log2 normalized intensity.
For the sequence “GGAACCCCACCCCCACGCCCCCCAGCGGAAGCCTAGGGAGATTAGAGTATCGGTCGA”, the binding signal was determined as 7.38 log2 normalized intensity.
The same measure for “TAAGATACGAAGGGTTTAAAGGGCAGAAGAGCCTAGGGAGATTAGAGTATCGGTCGA”: 2.39 log2 normalized intensity; for “AGATAAGACAAGCTCTGTTTGTTTTGTTACGCCTAGGGAGATTAGAGTATCGGTCGA”: 1.26 log2 normalized intensity; for “ATAAGGTAACAGGCCAAAGGGCAAGAACAAGCCTAGGGAGATTAGAGTATCGGTCGA”: 3.1 log2 normalized intensity.
For the sequence “TTCCCTACCCCCTGGGAGTAACCTGCTTGTGCCTAGGGAGATTAGAGTATCGGTCGA”, the binding signal was 2.25 log2 normalized intensity.
In the case of “TGATTACCCTTATCTTATCTCCTGCTAAATGCCTAGGGAGATTAGAGTATCGGTCGA”, the binding signal was -0.759 log2 normalized intensity.
The same measure for “TTTTAAGGTCTGGCATTCTTTTTGACCTTTGCCTAGGGAGATTAGAGTATCGGTCGA”: 8.23 log2 normalized intensity; for “AAGGTTGGTTTTTGGAGACAGGAGTAGTCAGCCTAGGGAGATTAGAGTATCGGTCGA”: 0.982 log2 normalized intensity.
The same measure for “GCTGGGTCAAAGTGTATGCATATTTTAAGTGCCTAGGGAGATTAGAGTATCGGTCGA”: 2.27 log2 normalized intensity.
The same measure for “CAAGCTGACAAACATGTATCAGTGATAGACGCCTAGGGAGATTAGAGTATCGGTCGA”: -0.0274 log2 normalized intensity; for “GGACTTTGGTCTCATGGGCCTAAACATTCCGCCTAGGGAGATTAGAGTATCGGTCGA”: 5.24 log2 normalized intensity; for “GGGTCATGCTGGTCTCCTTGCCCCACCCCCGCCTAGGGAGATTAGAGTATCGGTCGA”: 5.73 log2 normalized intensity.
“GTGGAATTTGTGCTTATTTCCCATCAAGGAGCCTAGGGAGATTAGAGTATCGGTCGA”: the binding signal worked out at 0.292 log2 normalized intensity.
Regarding “ATGTGGGGCGTGTGTTAGACTTTGGACCTGGCCTAGGGAGATTAGAGTATCGGTCGA”, the binding signal was 9.77 log2 normalized intensity.
Then “ATCAGAGCTGGATGTGAGTTATGACTACTTGCCTAGGGAGATTAGAGTATCGGTCGA”, with 0.62 log2 normalized intensity; and “CTATGGAACATGGACTTTGAACCTCTCTTCGCCTAGGGAGATTAGAGTATCGGTCGA”, with 9.09 log2 normalized intensity; and “ACAGGTGCTCTTTATCAGCACCAAGAACAAGCCTAGGGAGATTAGAGTATCGGTCGA”, with -0.837 log2 normalized intensity.
Then “ACCACTTTGAAATAGTGACCTCTGCTGGCCGCCTAGGGAGATTAGAGTATCGGTCGA”, with 3.43 log2 normalized intensity; and “ATTTCTAGGTTTGATCTTTGCCCTACAATTGCCTAGGGAGATTAGAGTATCGGTCGA”, with 6.36 log2 normalized intensity.
